In general, inhibition refers to the drop in the measured response relative to a control, in per cent.

The structures appear in SMILES notation. Among all 300,000 compounds or so, about 2,700 (0.9%) were called active. This is one part of a sample in which actives are shown more often than they occur. Unmarked numbers belong to inactive results.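 Rule for the calls: active = mean inhibition of at least 30% with at least half of replicates also reaching 30%; inconclusive = no clear call, values can overlap the other calls; inactive = the rest.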

The target in this assay is Golgi-associated PDZ and coiled-coil motif-containing protein (Homo sapiens) (UniProt Q9HD26). Briefly: blockade of CAL PDZ-reporter peptide interaction – biochemical, fluorescence polarization, untagged CAL PDZ, HTS, primary screen (AID 602252).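 Note: 0% = DMSO neutral control and 100% = excess unlabeled competitor peptide PRC23.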 Particulars: purified CAL PDZ, TMR-peptide fluorescence polarization, 1 h; at 24.9 µM; active compounds read high. For orientation: Polarisation of emitted light reports the rotation of a fluorescent probe.
Consider `Cc1cccc(NC(=O)c2cccc(S(=O)(=O)N3CCCC3)c2)n1`, for which the inhibition was -2.35%.
As for `COCCNC(=O)C1CCN(S(=O)(=O)c2ccc3c(c2)OCCO3)CC1`, the inhibition was -1.23%.
Turning to `COc1ccc(CCNC(=O)c2ccc(NC(=O)CC3SC(N4CCCCC4)=NC3=O)cc2)cc1OC` (centres undefined), the inhibition is -1.27%.
Consider `C=CCn1c(SCc2ccccc2)nc2c1c(=O)[nH]c(=O)n2C`, for which the inhibition was -10.1%.
With `CCC(C)NC(=O)CN(C1CCCCC1)S(C)(=O)=O` (centres undefined), the inhibition was 7.29%.
For `C=CCOC(=O)N1CCC2CC1c1cc(-c3ccc(OC)cc3)ccc12` (centres undefined), the inhibition was -1.31%.
Turning to `O=C(Cn1c(-c2cncs2)nc2ccccc21)NC1CCCC1`, the inhibition is 41.1% (active).
With `COc1ccccc1-n1nnnc1S(=O)(=O)Cc1ccc(Cl)cc1`, the inhibition was 95.3% (active).
For `CCOC(=O)c1ccccc1OC(=O)Oc1ccccc1C(=O)OCC`, the inhibition was 1.49%.
As to `O=C(CSC(=S)N1CCCCC1)c1c(F)cccc1F`, the inhibition was 79.2% (active).
In the case of `N#CC1=C(N)Oc2cc(N)ccc2C1c1ccccc1` (centres undefined) it was 2.39%; in that of `CC1Cc2ccccc2N1S(=O)(=O)c1cccc(C(=O)NCC(c2ccco2)N2CCCC2)c1` (centres undefined), 1.18%.
`Cc1[nH]n(-c2ccc([N+](=O)[O-])cc2)c(=O)c1C=NCCN1CCN(C(=O)c2ccccc2F)CC1`: the inhibition is 51.8% (active).
`COc1ccc(CC(=O)N[C@@H]2c3cc(OC)c(OC)cc3C[C@H]2OCc2ccccc2)cc1`: the inhibition was -0.172%.
The figure for `CC(=O)Oc1ccc(OC(C)=O)c2c1C1C=CC2CC1` is 3.2%; for `CCn1c(SCC(=O)Nc2ccc3c(c2)OCCO3)nnc1-c1ccncc1` it is -1.31%; for `OCCC1CN(Cc2ccc3nsnc3c2)CCN1C1CCCC1` (centres undefined) it is 2.19%.
As for `Cn1cccc1C(=O)N1CCc2ccccc2C1`, the inhibition is 91.2% (active).
`COc1cc(/C=C/C(=O)Nc2ccc(OC)c(S(=O)(=O)N3CCOCC3)c2)ccc1OCC#N`: the inhibition is -3.83%.
On to `CS(=O)(=O)N(CC(=O)Nc1ccc(Cl)c(Cl)c1)C1CCCCC1`, for which the inhibition was 51.4% (active).
Regarding `O=C(O)c1ccc(/C=N/NC(=S)NCc2ccccc2)cc1`, the inhibition was -1.3%.
In the case of `CC(=O)Nc1ccc(S(=O)(=O)NCC(=O)OCC(=O)c2ccc[nH]2)cc1` it was -5.59%.
The figure for `CC(=NNC(=S)N1CCCCCC1)c1ccccn1` is -1.44%.
Turning to `Cc1ccccc1OC/C(O)=C(\C#N)c1nc2ccccc2[nH]1`, the inhibition is 4.87%.
In the case of `O=C(Nc1nnc(CCc2ccccc2)s1)C1CCCO1` (centres undefined), the inhibition was 32% (active).
Turning to `CCCN(CCC)S(=O)(=O)c1cc2c(cc1Br)CCN2C(=O)CC`, the inhibition was 0.953%.
Regarding `O=C(Nc1nnc(COc2ccccc2)s1)Nc1ccccc1F`, the inhibition was 1.97%.
In the case of `CSc1ccc(-c2c(C#N)c(N)nc3c2c(C)nn3-c2ccccc2)cc1` it was -0.521%; in that of `C/C(=N/Nc1nc(-c2ccccc2)c(CC(=O)O)s1)c1ccccc1`, 2.17%.
For the compound `CC(C)c1nc2ccc(C(=O)O)cc2[nH]1`, the inhibition was 1.18%.
For the compound `c1ccc(C(=NNc2nc3ccccc3s2)c2ccccn2)cc1`, the inhibition is 10.3%.
In the case of `COC1C(CO)OC(n2cnc3c(=S)nc(N)[nH]c32)C1O` (centres undefined), the inhibition is -4.66%.
With `Cc1cc(C(=O)COc2ccc(Br)cc2F)c(C)n1C1CC1`, the inhibition is -6.1%.
In the case of `Cc1ccc(CNC(=O)Cn2cnc3c(NCc4ccccc4)ncnc32)o1`, the inhibition was -0.092%.
Take `Cc1ncoc1C(=O)NCCC(c1ccccc1)c1ccccc1`: the inhibition is 56.7% (active).
The figure for `COc1cccc(/C=C2/SC(=S)N(CC(=O)NC3C=CS(=O)(=O)C3)C2=O)c1` (centres undefined) is -6.25%; for `O=C(Nc1ccc(F)cc1)C(=O)c1cn(CC(=O)N2CCOCC2)c2ccccc12` it is 45.3% (active); for `O=C1NCC(Nc2ccccc2)C(=O)N1` (centres undefined) it is 1.56%.
For the compound `COc1ccccc1N(CC(=O)N1CCCCC1)S(=O)(=O)c1ccccc1`, the inhibition is -3.76%.
`CC(=O)CSc1nc(CCc2ccccc2)c(C#N)c(=O)[nH]1`: the inhibition is -3.06%.
On to `Cc1ccc(S(=O)Cc2ccc(C(=O)N3CCN(C4CCCCC4)CC3)o2)cc1` (centres undefined), for which the inhibition is -1.71%.
For `CCc1nnc(NC(=O)c2cc(S(=O)(=O)N3CCCCC3)ccc2C)s1`, the inhibition is 77.7% (active).
On to `CN(C(=O)C1CCOC1)c1nnc(-c2cccnc2)s1` (centres undefined), for which the inhibition is 5.89%.
For the compound `CC(C)(C)NC(=O)Cn1cnc2cc([N+](=O)[O-])ccc2c1=O`, the inhibition is -5.79%.
As for `COc1cc(OC)c(C(=O)NCc2ccc3c(c2)OCO3)cc1OC`, the inhibition is 81% (active).
Consider `COc1ccccc1N1CCN(S(=O)(=O)c2ccc(Cl)cc2)CC1`, for which the inhibition was -4.05%.
As to `O=C(Nc1ccc2ccccc2c1[N+](=O)[O-])c1ccccc1`, the inhibition was 0.89%.
As to `O=c1[nH]c2ccc(S(=O)(=O)N3CCCC3)cc2[nH]1`, the inhibition is -3.37%.
On to `O=C(CNC(=O)c1cc(S(=O)(=O)N2CCOCC2)ccc1N1CCCC1)Nc1ccc(F)c(F)c1`, for which the inhibition was -2.42%.
With `COc1ccc(-c2ccc(CCC(=O)O)n2-c2ccc(O)cc2)cc1`, the inhibition was -0.609%.
On to `CN(C)C(CNC(=O)c1cc2ccccc2o1)c1ccccc1` (centres undefined), for which the inhibition was -5.09%.
`O=S(=O)(NCCc1ccccn1)c1cc(Cl)cc(Cl)c1O`: the inhibition was -0.874%.
As for `O=C(CSc1nc2ccccc2c(=O)n1-c1ccccc1F)N1CCOCC1`, the inhibition was -2.27%.
In the case of `Cc1nc2c(c(C)nn2-c2ccccc2)c(C)c1C`, the inhibition was 45.7% (active).
In the case of `CC(CN1CCOCC1)OC(=O)c1ccc(C(C)(C)C)cc1` (centres undefined) it was -3.82%.
As to `CC(=O)Nc1ccc(C(=O)Nc2cc(S(=O)(=O)N3CCOCC3)ccc2N2CCOCC2)cc1`, the inhibition was -4.08%.
For the compound `Cc1ccc(C(=O)Nc2ncccc2C)cc1S(=O)(=O)N1CCOCC1`, the inhibition is -3.36%.
On to `CC(=O)c1ccc(OCCCC(=O)Nc2ccc(C)c(S(=O)(=O)N3CCOCC3)c2)cc1`, for which the inhibition was -2.79%.
For the compound `CC(C)(C)OC(=O)C[C@@H]1C/C=C\C[C@@H](CC(=O)N[C@H](CO)Cc2ccccc2)C(=O)NCCOC1=O`, the inhibition is -9.11%.
